Source: PubChem
ER stress surv = ER stress cell death inhibition; CSM14.1 thapsigargin ER stress survival, ATP luminescence; 48,000 compounds, 0.33% hits; relative survival (cellular ATP), % at 15 µg/mL (by protocol); AID 1010;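 active means survival measured by cellular ATP above 50% at 15 µg/ml in the first screen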;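 further: cell death triggered by about 15 µM thapsigargin; ATP read 24 h after thapsigargin was added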
A number is an active result; - = inactive. This excerpt belongs to a sample that is enriched for hits.

SMILES | ER stress surv
COc1ccc(C2CC(=O)C3=C(C2)Nc2ccccc2NC3c2ccc(-c3ccccc3)cc2)cc1OC (stereo not given) | -
O=C1CC(c2ccccc2)CC2=C1C(c1cccnc1)Nc1ccc(C(=O)c3ccccc3)cc1N2 (stereo not given) | 102.4
COc1cccc(CN2CCN(C(=O)c3ccc(-c4ccccc4)cc3)CC2)c1OC | 113.1
CCN(CC)c1ccc(Nc2nc(-c3c(C)nc4sccn34)cs2)cc1 | -
CCCc1ccc(-c2nc(-c3ccc(F)cc3)no2)cc1 | -
CC(C)OP(=O)(OC(C)C)C(Nc1cccc([N+](=O)[O-])c1)c1cccc([N+](=O)[O-])c1 (stereo not given) | -
CCOc1ccc(Nc2nc(-c3cccs3)cs2)cc1 | -
Cc1ccc(N(Cc2ccc(C(=O)N/N=C/c3ccc(OC4CSC4)cc3)cc2)S(C)(=O)=O)cc1C | -
CN(C)c1ccc(C2Nc3ccc(C(=O)c4ccccc4)cc3NC3=C2C(=O)CCC3)cc1 (stereo not given) | 96.9
O=C1CC(c2ccccc2)CC2=C1C(c1ccc(O)cc1)Nc1ccc(C(=O)c3ccccc3)cc1N2 (stereo not given) | 105.8
CCc1ccc(-n2c(C)cc(/C=N/NC(=O)c3ccncc3)c2C)cc1 | -
CCOc1ccc(-c2cc(C)n3nc(C(=O)Nc4cc(C)ccc4O)cc3n2)cc1 | -
O=C(c1ccc([N+](=O)[O-])cc1)N1CCN(Cc2cccc(Cl)c2)CC1 | -
Cc1ccc(S(=O)(=O)NC(=O)N2CCN(c3ccc(F)cc3)CC2)cc1 | -
COc1ccc(C2CC(=O)C3=C(C2)Nc2ccccc2NC3c2cccnc2)cc1OC (stereo not given) | -
Cc1ccc(N(Cc2ccc(C(=O)N/N=C/c3cc(Br)c(C)o3)cc2)S(C)(=O)=O)cc1C | 80.3
CC1(C)CC(=O)C2=C(C1)Nc1ccccc1NC2c1cccc(F)c1 (stereo not given) | -
Cc1cccc(C)c1-n1c(C)cc(/C=N/NC(=O)c2ccncc2)c1C | -
COCCCNC(=O)c1cccc([N+](=O)[O-])c1C | -
O=C(c1ccc([N+](=O)[O-])cc1)N1CCN(Cc2ccccn2)CC1 | -
COc1cccc(CN2CCN(C(=O)c3cccc(F)c3)CC2)c1OC | -
CCCOC(=O)c1c(NC(=O)CCCC(=O)O)sc2c1CCC(C)C2 (stereo not given) | -
O=[N+]([O-])c1ccc(Cl)c(-n2ncnc2-c2ccccc2C(F)(F)F)c1 | -
COc1ccc(C2CC(=O)C3=C(C2)Nc2ccccc2NC3c2cccc(F)c2)cc1OC (stereo not given) | -
O=C1CCCC2=C1C(c1cccs1)Nc1ccc(C(=O)c3ccccc3)cc1N2 (stereo not given) | -
SMILES | ER stress surv
CC(C)(C)C1CCc2c(sc3ncn(N)c(=N)c23)C1 (stereo not given) | -
COc1ccc(CN2CCN(C(=O)c3ccccc3OC)CC2)cc1OCc1ccccc1 | -
Cc1ccccc1C(=O)NNC(=O)c1ccco1 | -
CCC(C)NC(=O)c1ccc(CN(c2ccc(C)c(C)c2)S(C)(=O)=O)cc1 (stereo not given) | -
COc1ccc(S(=O)(=O)NC2CCCCC2)cc1Br | -
COc1ccccc1C1Nc2ccc(C(=O)c3ccccc3)cc2NC2=C1C(=O)CCC2 (stereo not given) | -
O=C1c2ccccc2C(=O)N1CC#CCN1CCN(C(c2ccccc2)c2ccccc2)CC1 | 67.5
Cc1c(NC(=O)c2cc([N+](=O)[O-])ccc2Cl)cccc1-c1nc2ccccc2s1 | -
N#CCC(=O)N1CCN(C(c2ccccc2)c2ccccc2)CC1 | -
COC(=O)c1ccc(C2Nc3ccccc3NC3=C2C(=O)CC(C)(C)C3)cc1 (stereo not given) | -
COc1ccc(CN2CCN(C(=O)c3cccc(F)c3)CC2)cc1OCc1ccccc1 | -
O=C(Nc1cccc(NC(=O)c2cccc3ccccc23)c1)c1ccc(Cl)cc1Cl | -
CC(C)OP(=O)(OC(C)C)C(Nc1cccc(N)c1)c1cccc(N)c1 (stereo not given) | 81.1
C(#Cc1ccccc1)CN1CCN(CC#Cc2ccccc2)CC1 | -
Cc1ccc(C)c(Nc2nc3c(s2)CCCC3)c1 | -
COc1ccc(C2CC(=O)C3=C(C2)Nc2ccccc2NC3c2ccc(OC)c(OC)c2)cc1 (stereo not given) | -
CC(=O)c1cccc(NC(=O)c2ccc(CN(c3ccccc3)S(C)(=O)=O)cc2)c1 | -
COc1ccc(CN2CCN(C(=O)c3ccc(F)cc3)CC2)cc1OCc1ccccc1 | 53.2
Cc1ccsc1/C=C1\SC(N2CCN(C)CC2)=NC1=O | -
COc1ccc(CN2CCN(C(=O)c3ccc([N+](=O)[O-])cc3)CC2)cc1OCc1ccccc1 | 72.4
Cc1ccc(OC(=O)COc2ccc(Cl)cc2Cl)cc1 | -
CC1(C)CC(=O)C2=C(C1)Nc1ccccc1NC2c1ccc(-c2ccccc2)cc1 (stereo not given) | 121.1
O=C(/C=C/c1cccc([N+](=O)[O-])c1)c1cccc(Br)c1 | -
CC1=C(C(=O)OCCc2ccccc2)C(c2ccc(F)cc2)C2=C(CCCC2=O)N1 (stereo not given) | -
CCCCOc1ccc(C2Nc3ccccc3NC3=C2C(=O)CC(C)(C)C3)cc1 (stereo not given) | -
SMILES | ER stress surv
Cc1ccc(C(=O)Nc2ncccn2)o1 | -
O=C(COc1ccc2ccccc2c1)Nc1ccc(Cl)c(Cl)c1 | -
COc1ccc(C2CC(=O)C3=C(C2)Nc2ccccc2NC3c2cccc(Oc3ccccc3)c2)cc1OC (stereo not given) | 85.4
CSc1nc(NC(N)=O)c2c3c(sc2n1)CC(C(C)(C)C)CC3 (stereo not given) | 58.4
O=C1NC(=S)NC(=O)C1=Cc1ccc(N2CCCCC2)c([N+](=O)[O-])c1 | -
COc1ccc(C2Nc3ccccc3NC3=C2C(=O)CC(C)(C)C3)cc1COc1ccc(F)cc1 (stereo not given) | 60.9
O=C(Nc1ncccn1)c1ccc([N+](=O)[O-])o1 | 65.0
COc1cccc(CN2CCN(C(=O)c3ccccc3)CC2)c1OC | -
Cc1ccc(NC(=O)COc2ccc(Cl)cc2Cl)nc1 | -
COP(=O)(OC)C(Nc1cc(Cl)cc(Cl)c1)c1cccc(O)c1 (stereo not given) | -
COc1ccccc1/C=C1\SC(=S)N(c2cccc(C)c2C)C1=O | -
CCCC(=O)NNC(=O)c1ccccc1C | 64.8
CCOc1cc(C2Nc3ccccc3NC3=C2C(=O)CC(c2ccccc2)C3)cc(Br)c1O (stereo not given) | -
COc1cc(CN2CCN(C(=O)c3ccc(-c4ccccc4)cc3)CC2)cc(OC)c1OC | 75.2
CC1=NNC(=O)C1CC(=O)N/N=C/c1ccc(O)cc1 (stereo not given) | -
O=C(Nc1ccc(O)c(-c2nc3ccccc3s2)c1)c1cccc(Cl)c1Cl | -
Cc1ccn2c(-c3csc(Nc4cccc(O)c4)n3)c(C)nc2c1 | -
COc1ccc(C(=O)N2CCN(Cc3cc(OC)c(O)c(OC)c3)CC2)cc1 | -
COc1ccc(C(=O)N2N=C(C(F)(F)F)CC2(O)c2ccccc2)cc1 (stereo not given) | -
CCOc1ccc(C2Nc3ccccc3NC3=C2C(=O)CC(c2ccc(OC)cc2)C3)cc1OC (stereo not given) | -
CCN1C(=O)c2cccc3c(NC(=O)c4ccc(C(=O)c5ccccc5)cc4)ccc1c23 | -
CSc1ccc(C2Nc3ccccc3NC3=C2C(=O)CC(C)(C)C3)cc1 (stereo not given) | -
O=C(/C=C/c1cccc2ccccc12)c1ccc(NC(=O)c2cccs2)cc1 | -
Cc1ccc(C(=O)NCc2ccccc2)cc1S(=O)(=O)N1CCCCC1 | -
COc1cc(CN2CCN(C(=O)c3ccc([N+](=O)[O-])cc3)CC2)cc(OC)c1OC | -
Cc1cccc(OCC(=O)Nc2ncc(Cc3ccc(Cl)cc3Cl)s2)c1 | -
O=C1CCCC2=C1C(c1ccc([N+](=O)[O-])cc1)Nc1ccc(C(=O)c3ccccc3)cc1N2 (stereo not given) | 121.3
